This is part of a sample that, as a whole, favours compounds with a hit. Of some 83,000 tested, about 20% had one in any assay.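 Results are percent growth after 48 hours of single-concentration exposure. 100 means growth as in untreated cells, lower positive values show inhibition; negative values down to -100 show cell death.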 A number with no mark means an inactive call. Activity calls are given as the source filed them. Rule for the calls: active = growth percent below 10; inactive = the rest.
How the values were obtained:
Assay in all cases: NCI-60 one-dose screen, 48 h (100 = growth as untreated, 0 = no growth, -100 = all killed)
HT29 colon = details: 10 µM unless noted
SNB-75 CNS = details: 10 µM unless noted
SNB-19 CNS = details: 10 µM unless noted
U251 CNS = details: 10 µM unless noted
PC-3 prostate = details: 10 µM unless noted
UACC-62 melanoma = details: 10 µM unless noted
LOX IMVI melanoma = details: 10 µM unless noted
SK-MEL-28 melanoma = details: 10 µM
SK-MEL-2 melanoma = details: 10 µM unless noted
EKVX NSCLC = details: 10 µM unless noted
SN12C renal = details: 10 µM unless noted
UO-31 renal = details: 10 µM unless noted
TK-10 renal = details: 10 µM unless noted
ACHN renal = details: 10 µM unless noted
CAKI-1 renal = details: 10 µM unless noted
A498 renal = details: 10 µM unless noted
CCRF-CEM leukemia = details: 10 µM unless noted
MOLT-4 leukemia = details: 10 µM unless noted
SR leukemia = details: 10 µM unless noted
SK-MEL-5 melanoma = details: 10 µM unless noted

COc1cc(C2C(C#N)=C(N)OC3=C2C(=O)c2ccccc2C3=O)cc(OC)c1O (centres undefined)
growth (HT29 colon): 65.1% | growth (SNB-75 CNS): 4.8% (active) | growth (SNB-19 CNS): 37.3% | growth (U251 CNS): 19.9% | growth (PC-3 prostate): 18.9% | growth (UACC-62 melanoma): 36.9% | growth (LOX IMVI melanoma): 25.5% | growth (SK-MEL-28 melanoma): 66.4% | growth (SK-MEL-2 melanoma): 21.1% | growth (EKVX NSCLC): 78.9% | growth (SN12C renal): 47.5% | growth (UO-31 renal): 36% | growth (TK-10 renal): 70.1% | growth (ACHN renal): 41.2% | growth (CAKI-1 renal): 38.8% | growth (A498 renal): -8.45% (active) | growth (CCRF-CEM leukemia): 106% | growth (MOLT-4 leukemia): 105% | growth (SR leukemia): 38.1%

O=C(Nc1ccc(I)cc1F)c1cc(Cl)ccc1O
growth (HT29 colon): 33.5% | growth (SNB-75 CNS): -24.3% (active) | growth (SNB-19 CNS): 18.6% | growth (U251 CNS): 0.895% (active) | growth (PC-3 prostate): 3.02% (active) | growth (UACC-62 melanoma): -18.8% (active) | growth (LOX IMVI melanoma): 0.0612% (active) | growth (SK-MEL-28 melanoma): -4.2% (active) | growth (SK-MEL-2 melanoma): -30.8% (active) | growth (EKVX NSCLC): 7.55% (active) | growth (SN12C renal): 2.43% (active) | growth (UO-31 renal): 9.04% (active) | growth (TK-10 renal): 10.5% | growth (ACHN renal): 6.15% (active) | growth (CAKI-1 renal): -12% (active) | growth (A498 renal): -64.4% (active) | growth (CCRF-CEM leukemia): 7.89% (active) | growth (MOLT-4 leukemia): -30.5% (active)

Cc1cccc(NC(=O)c2sc3nc4c(cc3c2N)CCCC4)c1C
growth (HT29 colon): 2.81% (active) | growth (SNB-75 CNS): 10.8% | growth (SNB-19 CNS): 26.2% | growth (U251 CNS): 15.1% | growth (PC-3 prostate): 21.2% | growth (UACC-62 melanoma): 38.7% | growth (LOX IMVI melanoma): 42.3% | growth (SK-MEL-28 melanoma): 68.5% | growth (SK-MEL-2 melanoma): 49.1% | growth (EKVX NSCLC): 45.4% | growth (SN12C renal): 38.9% | growth (UO-31 renal): 50.6% | growth (TK-10 renal): 65.4% | growth (ACHN renal): 41.3% | growth (CAKI-1 renal): 34.8% | growth (A498 renal): 4.01% (active) | growth (CCRF-CEM leukemia): 7.79% (active) | growth (MOLT-4 leukemia): 19.3% | growth (SR leukemia): 34.7%

COc1cc(/C=C/C(=O)N2c3ccccc3CC2C)c(OC)c2c1OCO2 (centres undefined)
growth (HT29 colon): 83.8% | growth (SNB-75 CNS): 97.2% | growth (SNB-19 CNS): 96.2% | growth (U251 CNS): 87.6% | growth (PC-3 prostate): 68.7% | growth (UACC-62 melanoma): 84.5% | growth (LOX IMVI melanoma): 94.3% | growth (SK-MEL-28 melanoma): 90.7% | growth (SK-MEL-2 melanoma): 98.6% | growth (EKVX NSCLC): 87.7% | growth (SN12C renal): 97.1% | growth (UO-31 renal): 77.9% | growth (TK-10 renal): 96% | growth (ACHN renal): 95.7% | growth (CAKI-1 renal): 101% | growth (A498 renal): 69.1% | growth (CCRF-CEM leukemia): 94.6% | growth (MOLT-4 leukemia): 84.6% | growth (SR leukemia): 102%

O=C(Nc1ccc(I)cc1F)c1cc(F)ccc1O
growth (HT29 colon): 25.6% | growth (SNB-75 CNS): -20.7% (active) | growth (SNB-19 CNS): 16.8% | growth (U251 CNS): -16.8% (active) | growth (PC-3 prostate): 3.39% (active) | growth (UACC-62 melanoma): -21.9% (active) | growth (LOX IMVI melanoma): 0.316% (active) | growth (SK-MEL-28 melanoma): -5.23% (active) | growth (SK-MEL-2 melanoma): -35.8% (active) | growth (EKVX NSCLC): 5.82% (active) | growth (SN12C renal): 0.104% (active) | growth (UO-31 renal): 6.41% (active) | growth (TK-10 renal): -0.353% (active) | growth (ACHN renal): 2.56% (active) | growth (CAKI-1 renal): -24.8% (active) | growth (A498 renal): -58.9% (active) | growth (CCRF-CEM leukemia): 6.38% (active) | growth (MOLT-4 leukemia): -16.4% (active)

COc1cccc(-c2nn(C)c3sc(C(=O)NCCN4CCN(c5ccccc5F)CC4)cc23)c1
growth (HT29 colon): 17% | growth (SNB-75 CNS): 64.8% | growth (SNB-19 CNS): 92.4% | growth (U251 CNS): 59% | growth (PC-3 prostate): 38.3% | growth (SK-MEL-5 melanoma): -79.6% (active) | growth (UACC-62 melanoma): -72.1% (active) | growth (SK-MEL-2 melanoma): 99.4% | growth (SN12C renal): 60.9% | growth (UO-31 renal): 65.9% | growth (TK-10 renal): 83.9% | growth (ACHN renal): 85.3% | growth (CAKI-1 renal): 68% | growth (A498 renal): 39% | growth (CCRF-CEM leukemia): 1.87% (active) | growth (MOLT-4 leukemia): 7.79% (active) | growth (SR leukemia): -39.5% (active)

O=C1c2cc(I)ccc2Oc2cc([N+](=O)[O-])ccc2N1c1ccc(Cl)cc1F
growth (HT29 colon): 83.9% | growth (SNB-75 CNS): 75.4% | growth (SNB-19 CNS): 90.5% | growth (U251 CNS): 79.3% | growth (PC-3 prostate): 78.7% | growth (UACC-62 melanoma): 76.8% | growth (LOX IMVI melanoma): 86.7% | growth (SK-MEL-28 melanoma): 97.3% | growth (SK-MEL-2 melanoma): 85.4% | growth (EKVX NSCLC): 93.5% | growth (SN12C renal): 90.8% | growth (UO-31 renal): 63.6% | growth (TK-10 renal): 120% | growth (ACHN renal): 90.3% | growth (CAKI-1 renal): 63.9% | growth (A498 renal): 91.4% | growth (CCRF-CEM leukemia): 76.8% | growth (MOLT-4 leukemia): 56.6%

Nc1nc(-c2cnccn2)nn1-c1nc2ccccc2s1
growth (HT29 colon): 99.7% | growth (SNB-75 CNS): 96.4% | growth (SNB-19 CNS): 98.2% | growth (U251 CNS): 93.5% | growth (PC-3 prostate): 99.4% | growth (SK-MEL-5 melanoma): 92.2% | growth (UACC-62 melanoma): 101% | growth (SK-MEL-2 melanoma): 99.5% | growth (EKVX NSCLC): 94.6% | growth (SN12C renal): 101% | growth (UO-31 renal): 99.6% | growth (TK-10 renal): 117% | growth (ACHN renal): 108% | growth (CAKI-1 renal): 96.8% | growth (A498 renal): 118% | growth (CCRF-CEM leukemia): 97.4% | growth (MOLT-4 leukemia): 94.7% | growth (SR leukemia): 98.4%

O=c1oc2ccc(F)cc2c(=O)n1-c1ccc(F)cc1F
growth (HT29 colon): 97.1% | growth (SNB-75 CNS): 2.33% (active) | growth (SNB-19 CNS): 38.1% | growth (U251 CNS): 13.6% | growth (PC-3 prostate): 16.1% | growth (UACC-62 melanoma): 3.17% (active) | growth (LOX IMVI melanoma): 14.2% | growth (SK-MEL-28 melanoma): 23% | growth (SK-MEL-2 melanoma): -11.8% (active) | growth (EKVX NSCLC): 93.5% | growth (SN12C renal): 24.9% | growth (UO-31 renal): 26% | growth (TK-10 renal): 10.4% | growth (ACHN renal): 36.3% | growth (CAKI-1 renal): 16.4% | growth (A498 renal): -30.5% (active) | growth (CCRF-CEM leukemia): 35.9% | growth (MOLT-4 leukemia): 22.3%

From PubChem BioAssay (NCI)
